Measurements from PubChem BioAssay.
For some of these results: Potency and affinity values are given separately. The source made the active and inactive calls. Unless noted, no rule for the calls is given here.

Legend:
[1] = antimalarial activity against Dd2 strain (AID 2302;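 active = growth inhibition above 50% at the single 2 µM test dose, taken to imply half-maximal potency below 2 µM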;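 also: 0% = DMSO untreated growth and 100% = chloroquine plus artemisinin killed control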); conditions: P. falciparum Dd2 in RBCs, LDH growth readout, 72 h; at 2 µM; active compounds read high
[2] = HepG2 cytotoxicity, primary screen, cytotoxicity control for P. falciparum antimalarial project, cell-based, ATP luminescence (AID 2303;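 active = inhibition above 50%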;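 also: 0% = DMSO wells and 100% = digitonin-killed cells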); conditions: HepG2 viability, 24-48 h, at 10 µM, active compounds read high
[3] = biological target: L-lactate dehydrogenase (Plasmodium falciparum (isolate CDC / Honduras)) (UniProt Q27743); assay: PfLDH activity inhibition – cell lysate, 3D7 strain, counter-screen for P. falciparum growth inhibition project (AID 2304);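 also: 0% = vehicle and 100% = reference inhibitor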; conditions: P. falciparum 3D7 crude extract, LDH APAD/NBT absorbance; at 2 µM; active compounds read high
L-lactate dehydrogenase (Plasmodium falciparum (isolate CDC / Honduras)), sequence (Q27743 whole entry, looked up): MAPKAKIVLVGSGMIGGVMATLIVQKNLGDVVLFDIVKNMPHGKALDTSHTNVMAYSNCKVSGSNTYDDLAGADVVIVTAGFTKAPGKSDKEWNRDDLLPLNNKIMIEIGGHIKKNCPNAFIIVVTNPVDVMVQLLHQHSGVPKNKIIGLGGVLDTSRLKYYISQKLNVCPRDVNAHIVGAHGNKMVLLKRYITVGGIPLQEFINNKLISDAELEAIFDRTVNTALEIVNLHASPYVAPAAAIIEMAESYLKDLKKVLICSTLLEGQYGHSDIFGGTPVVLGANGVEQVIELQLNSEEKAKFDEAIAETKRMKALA

[4] = inhibition of 3D7 malaria parasite growth – strain 3D7 (AID 2306);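 also: 0% = DMSO wells and 100% = chloroquine plus artemisinin control wells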; conditions: P. falciparum 3D7 erythrocytic growth, LDH absorbance, 72 h; at 2 µM; active compounds read high
[5] = biological target: Calcium-dependent protein kinase 1 (Plasmodium falciparum (isolate 3D7)) (UniProt P62344); assay: PfCDPK1 kinase inhibitors, biochemical, TCAMS library (AID 1159585; cut-off not given, nearly all actives have IC50 up to about 0.98 µM;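 also: inhibitors leave more ATP so luminescence rises with inhibition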); conditions: recombinant PfCDPK1, Kinase-Glo ATP depletion luminescence
Calcium-dependent protein kinase 1 (Plasmodium falciparum (isolate 3D7)), sequence (P62344 whole entry, looked up): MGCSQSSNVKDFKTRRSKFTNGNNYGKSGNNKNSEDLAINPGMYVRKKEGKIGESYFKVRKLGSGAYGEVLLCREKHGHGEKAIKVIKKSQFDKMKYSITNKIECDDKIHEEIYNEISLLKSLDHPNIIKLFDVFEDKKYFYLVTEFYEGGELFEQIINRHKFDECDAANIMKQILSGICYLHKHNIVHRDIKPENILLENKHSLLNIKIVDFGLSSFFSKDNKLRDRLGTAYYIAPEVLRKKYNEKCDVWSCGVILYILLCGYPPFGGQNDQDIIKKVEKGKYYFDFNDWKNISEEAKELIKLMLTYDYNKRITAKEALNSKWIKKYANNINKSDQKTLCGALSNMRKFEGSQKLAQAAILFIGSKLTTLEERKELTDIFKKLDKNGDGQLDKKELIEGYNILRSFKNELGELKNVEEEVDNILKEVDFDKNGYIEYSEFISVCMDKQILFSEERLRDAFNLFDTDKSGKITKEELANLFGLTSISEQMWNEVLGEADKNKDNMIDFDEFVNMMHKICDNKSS

[6] = biological target: Plasmodium falciparum protein kinase 6 (PK6, PF3D7_1337100) (UniProt Q8IDW1); assay: PfPK6 kinase inhibitors, biochemical, TCAMS library (AID 1159586); conditions: recombinant PfPK6, Kinase-Glo ATP depletion luminescence
Plasmodium falciparum protein kinase 6 (PK6, PF3D7_1337100), sequence (Q8IDW1 1-305): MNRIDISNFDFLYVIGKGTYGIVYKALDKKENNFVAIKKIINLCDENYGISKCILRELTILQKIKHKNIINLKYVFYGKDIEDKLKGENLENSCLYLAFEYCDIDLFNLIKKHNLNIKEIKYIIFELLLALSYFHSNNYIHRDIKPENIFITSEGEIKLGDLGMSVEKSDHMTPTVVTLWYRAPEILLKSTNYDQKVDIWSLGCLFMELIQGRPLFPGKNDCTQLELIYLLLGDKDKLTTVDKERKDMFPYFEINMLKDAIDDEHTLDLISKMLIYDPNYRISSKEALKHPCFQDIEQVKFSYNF

[7] = biological target: Protein kinase 7 (PK7), Plasmodium falciparum 3D7 (PF3D7_0213400) (UniProt Q7YTF7); assay: inhibition of Plasmodium PK7 catalytic activity – biochemical, TCAMS antimalarial set, Kinase-Glo luminescence (AID 1159587); conditions: recombinant PfPK7, Kinase-Glo ATP depletion luminescence
Protein kinase 7 (PK7), Plasmodium falciparum 3D7 (PF3D7_0213400), sequence (Q7YTF7 1-343): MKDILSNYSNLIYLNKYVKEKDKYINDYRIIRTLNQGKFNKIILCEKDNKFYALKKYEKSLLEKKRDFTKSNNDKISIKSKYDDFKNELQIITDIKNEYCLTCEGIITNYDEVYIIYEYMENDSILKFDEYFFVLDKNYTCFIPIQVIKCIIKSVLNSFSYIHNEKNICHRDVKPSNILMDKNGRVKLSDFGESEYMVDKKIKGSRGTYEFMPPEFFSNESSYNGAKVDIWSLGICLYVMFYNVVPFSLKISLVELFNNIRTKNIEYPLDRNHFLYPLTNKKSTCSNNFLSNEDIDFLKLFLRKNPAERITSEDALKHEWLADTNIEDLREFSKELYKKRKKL

[8] = biological target: Calcium-dependent protein kinase 4 (Plasmodium falciparum (isolate 3D7)) (UniProt Q8IBS5); assay: PfCDPK4 kinase inhibitors, biochemical, TCAMS library (AID 1159588; cut-off not given, nearly all actives have IC50 up to about 0.91 µM); conditions: recombinant PfCDPK4, Kinase-Glo ATP depletion luminescence
Calcium-dependent protein kinase 4 (Plasmodium falciparum (isolate 3D7)), sequence (Q8IBS5 whole entry, looked up): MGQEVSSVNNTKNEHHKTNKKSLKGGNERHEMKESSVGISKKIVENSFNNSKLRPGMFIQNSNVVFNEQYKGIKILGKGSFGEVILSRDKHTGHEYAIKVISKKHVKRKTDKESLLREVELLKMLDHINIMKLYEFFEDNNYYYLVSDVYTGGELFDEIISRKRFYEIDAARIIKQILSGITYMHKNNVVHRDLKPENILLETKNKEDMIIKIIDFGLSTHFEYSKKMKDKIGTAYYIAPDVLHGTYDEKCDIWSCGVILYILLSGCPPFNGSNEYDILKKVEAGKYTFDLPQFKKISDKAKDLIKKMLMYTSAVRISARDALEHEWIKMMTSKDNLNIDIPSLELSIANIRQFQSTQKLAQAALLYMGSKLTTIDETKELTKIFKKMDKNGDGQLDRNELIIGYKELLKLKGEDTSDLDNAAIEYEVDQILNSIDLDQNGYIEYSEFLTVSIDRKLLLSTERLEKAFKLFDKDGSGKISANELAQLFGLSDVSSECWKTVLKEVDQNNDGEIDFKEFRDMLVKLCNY

Cc1cc(-c2ccc(CN3Cc4ccccc4C3)cc2)ccc1S(=O)(=O)NCCN1CCCC1
inactive: growth inhibition [1] 10% | inhibition [2] 49% | inhibition [3] -4% | outcome [5] | outcome [6] | outcome [7] | outcome [8]
active: growth inhibition [4] 94%

COc1ccc(NS(=O)(=O)c2cc(NC(=O)Cn3ccccc3=O)ccc2N2CCCCC2)cc1
inactive: inhibition [2] 20% | inhibition [3] 1% | outcome [5] | outcome [6] | outcome [7] | outcome [8]
active: growth inhibition [1] 83% | growth inhibition [4] 92%

CN(/N=C/C=C/c1ccc(Cl)cc1)c1nc(NCCc2ccc(O)cc2)nc(N2CCNCC2)n1
inactive: inhibition [2] 14% | inhibition [3] 1% | outcome [5] | outcome [6] | outcome [7] | outcome [8]
active: growth inhibition [1] 69% | growth inhibition [4] 92%

O=C(c1cc(OC(F)(F)F)ccc1O)N1CCN(c2ccccc2)CC1
active: growth inhibition [4] 88%
inactive: growth inhibition [1] 1% | inhibition [2] -10% | inhibition [3] -4% | outcome [5] | outcome [6] | outcome [7] | outcome [8]

Cn1cnc2c(Nc3ccncc3)nc(-c3ccc4ccccc4c3)nc21
active: growth inhibition [1] 66% | inhibition [2] 55% | growth inhibition [4] 96%
inactive: inhibition [3] 7% | outcome [5] | outcome [6] | outcome [7] | outcome [8]

COc1ccc2c(c1)CC1CN(CCCCNC(=O)c3ccc(NC(=O)c4cc(Cl)cc(Cl)c4)cc3)CCN1C2 (stereo not drawn)
inactive: inhibition [2] 7% | inhibition [3] 1% | outcome [5] | outcome [6] | outcome [7] | outcome [8]
active: growth inhibition [1] 57% | growth inhibition [4] 101%

CC(C)[C@@H](NC(=O)NC1CCC(CCN2[C@@H]3CC[C@H]2CC(OC(=O)C(CO)c2ccccc2)C3)CC1)C(O)(c1ccccc1)c1ccccc1 (stereo partly drawn)
active: growth inhibition [1] 56% | growth inhibition [4] 96%
inactive: inhibition [2] 19% | inhibition [3] 2% | outcome [5] | outcome [6] | outcome [7] | outcome [8]

N#Cc1ccc(N2CCN(Cc3cccc(-c4cccc(-c5nc6ccc(F)cc6[nH]5)c4)c3)CC2)nc1
active: growth inhibition [1] 52% | growth inhibition [4] 90%
inactive: inhibition [2] 26% | inhibition [3] 3% | outcome [5] | outcome [6] | outcome [7] | outcome [8]

c1cc2nc(CCc3nc4ccc(C5=N[C@H]6CCCC[C@H]6N5)cc4[nH]3)[nH]c2cc1C1=N[C@@H]2CCCC[C@@H]2N1
active: growth inhibition [1] 96% | growth inhibition [4] 93%
inactive: inhibition [2] 3% | inhibition [3] -2% | outcome [5] | outcome [6] | outcome [7] | outcome [8]

COc1ccc2nc(C)cc(NN=Cc3cccc(F)c3)c2c1
active: growth inhibition [1] 100% | growth inhibition [4] 100%
inactive: inhibition [2] 2% | inhibition [3] 1% | outcome [5] | outcome [6] | outcome [7] | outcome [8]

COc1ccc(NC(=O)/C=C/c2ccccc2Cl)cc1OCCN1CCC(NCc2ccccc2)CC1
inactive: inhibition [2] 28% | inhibition [3] 7% | outcome [5] | outcome [6] | outcome [7] | outcome [8]
active: growth inhibition [1] 101% | growth inhibition [4] 106%

CC(=O)Nc1cccc(C(=O)Nc2cccc(-c3ccc(-c4nc5c(C)cccc5[nH]4)s3)c2)c1
inactive: growth inhibition [1] 26% | inhibition [3] 4% | outcome [5] | outcome [6] | outcome [7] | outcome [8]
active: inhibition [2] 75% | growth inhibition [4] 99%

COc1ccccc1CCCON1C(N)=NC(N)=NC1(C)C
inactive: inhibition [3] -1% | outcome [5] | outcome [6] | outcome [7] | outcome [8]
active: growth inhibition [1] 92% | inhibition [2] 68% | growth inhibition [4] 95%

CN(CCc1ccccn1)Cc1ccc(-c2ccc(-c3nc4ccccc4[nH]3)s2)cc1
active: growth inhibition [4] 100%
inactive: growth inhibition [1] 48% | inhibition [2] 29% | inhibition [3] 6% | outcome [5] | outcome [6] | outcome [7] | outcome [8]

c1cc(CN2CCCCC2)cc(-c2ccc(-c3nc4ccccc4[nH]3)cc2)c1
active: growth inhibition [1] 88% | growth inhibition [4] 101%
inactive: inhibition [2] 9% | inhibition [3] -2% | outcome [5] | outcome [6] | outcome [7] | outcome [8]

O=C(Nc1cccc(CN2CCCN(CC3CCCCC3)CC2)c1)c1cc2ccccc2s1
active: growth inhibition [4] 96%
inactive: growth inhibition [1] 15% | inhibition [2] 29% | inhibition [3] 0% | outcome [5] | outcome [6] | outcome [7] | outcome [8]

Cc1cccc2[nH]c(-c3ccc(-c4cccc(NC(=O)C(C)CN(C)C)c4)cc3)nc12 (stereo not drawn)
active: growth inhibition [1] 61% | growth inhibition [4] 99%
inactive: inhibition [2] 20% | inhibition [3] 1% | outcome [5] | outcome [6] | outcome [7] | outcome [8]

Nc1c2c(nc3ccc(C(=O)Nc4ccccc4)cc13)CCCC2
active: growth inhibition [1] 78% | growth inhibition [4] 100%
inactive: inhibition [2] 20% | inhibition [3] -3% | outcome [5] | outcome [6] | outcome [7] | outcome [8]

COc1ccc(CCNc2nc(N)c3cc(OC)c(OC)cc3n2)cc1
inactive: growth inhibition [1] 1% | inhibition [2] 16% | inhibition [3] -1% | outcome [5] | outcome [6] | outcome [7] | outcome [8]
active: growth inhibition [4] 100%

CS(=O)(=O)CCNCc1cccc(-c2ccc3c(Nc4ccc(Oc5ccccc5)cc4)ccnc3c2)c1
active: growth inhibition [1] 96% | growth inhibition [4] 101%
inactive: inhibition [2] 18% | inhibition [3] 6% | outcome [5] | outcome [6] | outcome [7] | outcome [8]

N#Cc1cccc(NC(=O)Nc2cccc(-c3ccc(-c4nc5ccc(C(F)(F)F)cc5[nH]4)cc3)c2)c1
inactive: inhibition [3] -8% | outcome [5] | outcome [6] | outcome [7] | outcome [8]
active: growth inhibition [1] 99% | inhibition [2] 54% | growth inhibition [4] 102%

CN(C)Cc1c(O)ccc2[nH]c(-c3cccc(F)c3)nc12
active: growth inhibition [1] 71% | growth inhibition [4] 99%
inactive: inhibition [2] 9% | inhibition [3] -2% | outcome [5] | outcome [6] | outcome [7] | outcome [8]

COc1ccccc1CN1CCC(NC(=O)c2ccc(-c3cccc(C(F)(F)F)c3)s2)CC1
inactive: growth inhibition [1] 12% | inhibition [3] -2% | outcome [5] | outcome [6] | outcome [7] | outcome [8]
active: inhibition [2] 83% | growth inhibition [4] 85%

O=C(NC1CCN(Cc2ccccc2)CC1)c1ccc(-c2nc3cc(Cl)c(Cl)cc3[nH]2)c(F)c1
inactive: inhibition [2] 4% | inhibition [3] -2% | outcome [5] | outcome [6] | outcome [7] | outcome [8]
active: growth inhibition [1] 83% | growth inhibition [4] 101%

COc1ccc(S(=O)(=O)N2CCC3(CC2)OCC(=O)NC3c2ccc(Cl)c(Cl)c2)cc1 (stereo not drawn)
active: growth inhibition [4] 91%
inactive: growth inhibition [1] 44% | inhibition [2] -4% | inhibition [3] -2% | outcome [5] | outcome [6] | outcome [7] | outcome [8]

CCCCN(Cc1cnccc1-c1ccc(Br)cc1)c1ccc(C(O)(C(F)(F)F)C(F)(F)F)cc1
inactive: growth inhibition [1] 45% | inhibition [2] 10% | inhibition [3] 6% | outcome [5] | outcome [6] | outcome [7] | outcome [8]
active: growth inhibition [4] 87%

CN(C)CC1CCCN1Cc1ccccc1-c1cnn(C)c(=O)c1Oc1ccc(F)cc1 (stereo not drawn)
active: growth inhibition [4] 91%
inactive: growth inhibition [1] 19% | inhibition [2] 29% | inhibition [3] 2% | outcome [5] | outcome [6] | outcome [7] | outcome [8]

O=C(c1cccc(Cl)c1)N1CCN(c2ccc([N+](=O)[O-])c(NC3CC3)c2)CC1
inactive: inhibition [2] 11% | inhibition [3] 4% | outcome [5] | outcome [6] | outcome [7] | outcome [8]
active: growth inhibition [1] 79% | growth inhibition [4] 100%

Cc1nc(/N=C(\N)NC(=O)NC2CCCCC2)nc2ccccc12
active: growth inhibition [1] 99% | growth inhibition [4] 95%
inactive: inhibition [2] 21% | inhibition [3] -2% | outcome [5] | outcome [6] | outcome [7] | outcome [8]

O=C(NCCCCNCC(Cc1cccc(O)c1)c1ccccc1)c1ccc(NC(=O)c2ccc(Cl)cc2)cc1 (stereo not drawn)
inactive: growth inhibition [1] 1% | inhibition [2] -1% | inhibition [3] 2% | outcome [5] | outcome [6] | outcome [7] | outcome [8]
active: growth inhibition [4] 96%

CCCCN(CCCC)CCCN(CCCN(CCCC)CCCC)c1cc(C)nc(Nc2ccc3cc(Br)ccc3c2)n1
active: growth inhibition [1] 99% | inhibition [2] 52% | growth inhibition [4] 101%
inactive: inhibition [3] 5% | outcome [5] | outcome [6] | outcome [7] | outcome [8]

C=CCOC(=O)N1CCC(CNCc2ccc(-c3cccc(-c4nc5ccc(F)cc5[nH]4)c3)cc2)C1 (stereo not drawn)
inactive: inhibition [2] 26% | inhibition [3] -2% | outcome [5] | outcome [6] | outcome [7] | outcome [8]
active: growth inhibition [1] 99% | growth inhibition [4] 102%

CCN(CC)CCNC(=O)c1ccc(NC(=O)c2ccc(-c3cc(NC(=O)CC4CCCC4)ccc3C)cc2)cc1
inactive: inhibition [2] 12% | inhibition [3] -5% | outcome [5] | outcome [6] | outcome [7] | outcome [8]
active: growth inhibition [1] 95% | growth inhibition [4] 99%

COc1ccc2nccc([C@@H](O)CN3CCC(NC(=O)C(c4ccccc4C)N4CCC(Cc5ccccc5)CC4)CC3)c2c1 (stereo partly drawn)
active: growth inhibition [1] 97% | growth inhibition [4] 102%
inactive: inhibition [2] 10% | inhibition [3] 3% | outcome [5] | outcome [6] | outcome [7] | outcome [8]

Cc1ccnc2nc(C(=O)Nc3cc(C(F)(F)F)ccc3N3CCCCC3)nn12
inactive: inhibition [2] 7% | inhibition [3] -5% | outcome [5] | outcome [6] | outcome [7] | outcome [8]
active: growth inhibition [1] 94% | growth inhibition [4] 96%

Nc1c2c(nc3ccc(Oc4ccc(Cl)cc4)cc13)CCCC2
active: growth inhibition [1] 65% | growth inhibition [4] 100%
inactive: inhibition [2] 42% | inhibition [3] -8% | outcome [5] | outcome [6] | outcome [7] | outcome [8]

O=C(NOCCOc1ccccc1)c1ccccc1
active: growth inhibition [4] 98%
inactive: growth inhibition [1] 0% | inhibition [2] 0% | inhibition [3] -1% | outcome [5] | outcome [6] | outcome [7] | outcome [8]

COc1cc2nc(N3CCC(CNC(=O)c4ccc(-c5ccc(C(=O)N(C)C)cc5OCCN(C)C)cc4)CC3)nc(N)c2cc1OC
active: growth inhibition [4] 95%
inactive: growth inhibition [1] -1% | inhibition [2] -1% | inhibition [3] -6% | outcome [5] | outcome [6] | outcome [7] | outcome [8]

NC1=Nc2ccc(Cl)cc2C1(O)c1ccccc1 (stereo not drawn)
inactive: inhibition [2] -3% | inhibition [3] -3% | outcome [5] | outcome [6] | outcome [7] | outcome [8]
active: growth inhibition [1] 51% | growth inhibition [4] 100%

Cc1ccc(CNC(=O)[C@H](CCCN)Nc2cc(C)nc(Nc3ccccc3)n2)cc1
inactive: growth inhibition [1] -4% | inhibition [2] -2% | inhibition [3] 2% | outcome [5] | outcome [6] | outcome [7] | outcome [8]
active: growth inhibition [4] 90%

Fc1ccc(OC2CN(c3nccc(NCc4ccccc4Cl)n3)C2)cc1
inactive: inhibition [2] -2% | inhibition [3] 6% | outcome [5] | outcome [6] | outcome [7] | outcome [8]
active: growth inhibition [1] 99% | growth inhibition [4] 98%
